# In the library only some 8.1% were active in any assay of this set; here they are far more common.
# MCF10A rereplic: inducers of DNA re-replication in MCF 10A breast cells; MCF 10A DNA re-replication, Hoechst nuclear intensity, 48 h; Potency, µM (series often up to 46.1 µM), for inactives: at the highest dose activity, positive = re-replication, most hits filed as activators; 2.9% of 350,000 active; AID 624296; further: % of control where 0% means no effect; nearly all actives have a fitted effect of over 50% in size
# KB-3-1 cytotox: kills parental KB-3-1 adenocarcinoma cells; 1.4% of 400,000 active; KB-3-1 viability, CellTiter-Glo ATP luminescence, 72 h; Potency, µM (top dose mostly 46.1 µM), most hits filed as cytotoxic; AID 1347075; further: on the % scale 0 is the no-effect control and ±100 the full control effect; nearly all actives have a fitted effect of over 60% in size
#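 Cytotoxicity in the drug-sensitive parental line KB-3-1 was scored as loss of CellTiter-Glo luminescence following 72 h incubation with compound. Values come from curve fitting of normalized concentration-response data.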
# SW480 rereplic: inducers of DNA re-replication in SW480 colon cancer cells; Potency, µM (titrated, usually from 46.1 µM), for the others: top-dose re-replication activation, actives largely listed as activators; SW480 DNA re-replication, Hoechst DNA content imaging, 48 h; 1.8% of 340,000 active; further: % of control where 0% means no effect; nearly all actives have a fitted effect of over 55% in size
#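 Treated cells incubate 48 hr (37 C, 5% CO2), are stained 40 min with Hoechst, and nuclear fluorescence is enumerated; a rise in nuclei with high DNA signal marks re-replication.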
# ELG1 DNA repair: inhibitors of ELG1-dependent DNA repair in HEK293T cells | HEK293T ELG1-luciferase reporter, luminescence, 16 h; DNA damage induced by 5-fluorouridine | 2.3% of 330,000 active | Potency, µM (series often up to 46.1 µM), for the others: top-dose activity change, negative = inhibition, actives largely listed as inhibitors; further: on the % scale 0 is the no-effect control and ±100 the full control effect; nearly all actives have a fitted effect of over 55% in size
#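 In this reporter screen, reduction of luminescence relative to DMSO vehicle indicated activity. Compounds and 5-fluorouridine were added together to 2,000 cells per well, incubated for 16 hr at 37 °C, then developed with ONE-Glo.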
# KB-V1 MDR tox: kills drug-selected multidrug resistant KB-V1 cells; KB-V1 MDR cells viability, CellTiter-Glo, 72 h; 3.4% of 400,000 active; AID 1347076; Potency, µM (highest dose often 46.1 µM), usual class: cytotoxic; further: on the % scale 0 is the no-effect control and ±100 the full control effect; nearly all actives have a fitted effect of over 60% in size
#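 Readout: CellTiter-Glo luminescence, 10 min after addition. Cells: KB-V1 MDR subline, 72 h at 37 degrees C with compound. Analysis: corrected, normalized data fitted to concentration-effect curves.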
# ELG1 FLuc counter: luciferase inhibition in cell-free luciferin readout for ELG1 hits; shares compounds with ELG1 DNA repair; cell-free firefly luciferase luminescence counter-screen, ViewLux; Potency, µM (series often up to 46.1 µM), without a hit: top-dose activity change, negative = inhibition, actives largely listed as inhibitors; 3% of 350 active; further: on the % scale 0 is the no-effect control and ±100 the full control effect
# ELG1-Luc inh: inhibits ELG1-dependent DNA repair in HEK293T cells, confirmed; 68% of 670 active; Potency, µM (titrated, usually from 46.1 µM), for the others: at the top dose activity change, negative = inhibition, hits mostly inhibitors; HEK293T ELG1-luciferase levels, luminescence; cells co-treated with 5-fluorouridine; shares compounds with ELG1 DNA repair; further: on the % scale 0 is the no-effect control and ±100 the full control effect; nearly all actives have a fitted effect of over 55% in size
# Target sequence (Q96QE3 whole entry, looked up): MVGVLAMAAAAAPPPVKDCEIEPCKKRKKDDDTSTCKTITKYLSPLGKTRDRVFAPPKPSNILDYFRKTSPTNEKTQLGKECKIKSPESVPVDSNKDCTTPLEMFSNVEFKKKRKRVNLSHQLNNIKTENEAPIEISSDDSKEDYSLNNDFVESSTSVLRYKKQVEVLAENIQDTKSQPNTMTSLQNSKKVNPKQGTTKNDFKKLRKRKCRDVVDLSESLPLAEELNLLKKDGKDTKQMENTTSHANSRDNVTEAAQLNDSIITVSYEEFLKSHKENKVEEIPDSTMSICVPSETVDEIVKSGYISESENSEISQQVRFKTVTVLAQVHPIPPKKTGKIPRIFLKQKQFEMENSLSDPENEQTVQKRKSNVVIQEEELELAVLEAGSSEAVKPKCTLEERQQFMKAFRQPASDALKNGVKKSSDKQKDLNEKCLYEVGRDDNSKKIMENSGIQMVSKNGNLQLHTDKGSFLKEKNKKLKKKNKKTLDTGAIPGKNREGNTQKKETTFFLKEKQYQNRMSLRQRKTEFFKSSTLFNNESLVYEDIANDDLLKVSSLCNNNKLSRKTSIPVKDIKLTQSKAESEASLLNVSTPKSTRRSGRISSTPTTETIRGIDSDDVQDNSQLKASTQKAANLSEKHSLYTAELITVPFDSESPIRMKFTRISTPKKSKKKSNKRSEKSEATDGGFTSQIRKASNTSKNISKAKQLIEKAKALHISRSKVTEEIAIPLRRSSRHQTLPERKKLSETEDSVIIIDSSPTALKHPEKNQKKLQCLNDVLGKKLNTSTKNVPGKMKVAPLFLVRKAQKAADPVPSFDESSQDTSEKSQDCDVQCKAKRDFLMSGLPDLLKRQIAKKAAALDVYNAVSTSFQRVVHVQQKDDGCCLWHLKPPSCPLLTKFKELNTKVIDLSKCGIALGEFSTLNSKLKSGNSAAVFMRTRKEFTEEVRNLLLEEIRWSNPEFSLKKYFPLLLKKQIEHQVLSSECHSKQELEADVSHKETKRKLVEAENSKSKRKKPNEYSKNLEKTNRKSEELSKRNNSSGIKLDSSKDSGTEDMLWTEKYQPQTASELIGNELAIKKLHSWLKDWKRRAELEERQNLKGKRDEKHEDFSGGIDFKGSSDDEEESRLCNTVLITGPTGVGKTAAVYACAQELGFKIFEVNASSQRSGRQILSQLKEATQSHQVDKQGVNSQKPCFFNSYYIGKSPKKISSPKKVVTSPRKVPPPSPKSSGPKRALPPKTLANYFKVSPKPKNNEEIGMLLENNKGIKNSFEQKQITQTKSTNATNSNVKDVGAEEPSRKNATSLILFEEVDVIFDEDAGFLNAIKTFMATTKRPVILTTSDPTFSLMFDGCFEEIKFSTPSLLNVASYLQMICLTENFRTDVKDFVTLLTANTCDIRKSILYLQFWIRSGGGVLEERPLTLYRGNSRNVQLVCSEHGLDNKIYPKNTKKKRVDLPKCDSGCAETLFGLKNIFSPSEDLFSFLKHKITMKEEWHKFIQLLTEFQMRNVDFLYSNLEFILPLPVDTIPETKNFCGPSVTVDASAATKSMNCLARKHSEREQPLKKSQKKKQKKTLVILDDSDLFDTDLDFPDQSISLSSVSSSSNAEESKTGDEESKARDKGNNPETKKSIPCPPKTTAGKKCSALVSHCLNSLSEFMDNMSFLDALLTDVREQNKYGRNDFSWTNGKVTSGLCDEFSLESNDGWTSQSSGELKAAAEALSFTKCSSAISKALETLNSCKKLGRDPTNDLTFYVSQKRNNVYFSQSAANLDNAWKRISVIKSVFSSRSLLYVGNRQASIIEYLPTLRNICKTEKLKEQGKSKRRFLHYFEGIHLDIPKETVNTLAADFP
# ELG1 MMS Luc: inhibits ELG1-dependent repair under MMS stimulation in HEK293T cells | shares compounds with ELG1 DNA repair | Potency, µM (titrated, usually from 46.1 µM), for inactives: at the highest dose activity change, negative = inhibition, most hits filed as inhibitors | 53% of 670 active | HEK293T luciferase-tagged ELG1 level, MMS stimulated; further: on the % scale 0 is the no-effect control and ±100 the full control effect; nearly all actives have a fitted effect of over 60% in size
# ELG1 5FU viab: confirmation of ELG1 repair inhibitors: viability with 5FU; shares compounds with ELG1 DNA repair; cell viability with 5-FU, ELG1-dependent repair; 670 tested, under 10 active; AID 624250; Potency, µM (doses to about 46.1 µM), for inactives: top-dose activity change, negative = viability loss, hits mostly cytotoxic;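 further: ELG1-luc HEK293T cells cotreated with 5-fluorouridine at 10 µM final; viability measured 16 h after compound addition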
# ELG1 MMS viab: confirmation of ELG1 repair inhibitors: viability with MMS. shares compounds with ELG1 DNA repair. Cell viability with MMS, ELG1-dependent DNA repair. Potency, µM (doses to about 46.1 µM), for inactives: at the top dose activity change, negative = viability loss, actives largely listed as cytotoxic. 33% of 670 active;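 further: ELG1-luc HEK293T cells co-treated with 10 µM MMS; viability read 16 h after compound addition; on the % scale 0 is the no-effect control and ±100 the full control effect; nearly all actives have a fitted effect of over 60% in size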
# ELG1 unstim viab: counter-screen for ELG1 repair inhibitors: unstimulated cell viability. shares compounds with ELG1 DNA repair. cell viability counter-screen, unstimulated, luminescence. Potency, µM (doses to about 45.9 µM), for the others: at the top dose activity change, negative = loss of viability, actives largely listed as cytotoxic. 8% of 900 active;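 further: compound exposure lasted 16 hours before reading; on the % scale 0 is the no-effect control and ±100 the full control effect; nearly all actives have a fitted effect of over 55% in size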
# FLuc biochem: counter-screen for ELG1 repair inhibitors: firefly luciferase inhibition. shares compounds with ELG1 DNA repair. purified firefly luciferase, luminescence counter-screen. Potency, µM (top dose mostly 57.5 µM), without a hit: top-dose activity, negative = inhibition, actives largely listed as inhibitors. 10% of 350 active. AID 624253; further: on the % scale 0 is the no-effect control and ±100 the full control effect
# The depositor's hits bear a star; i = inactive; u = inconclusive; x = no result shown; [ ] = dose if it differs, or a comment. The call rests on the fitted dose curve; in most records, active means well fitted curve in the direction sought with a large enough effect; inconclusive means small, poorly fitted or top-dose-only effect, or another doubt; inactive means no such curve, though single readings can be large; an effect the other way counts as inactive or inconclusive. Potency means the concentration at half of the fitted maximal effect.
SMILES,MCF10A rereplic,KB-3-1 cytotox,SW480 rereplic,ELG1 DNA repair,KB-V1 MDR tox,ELG1-Luc inh,ELG1 MMS Luc,ELG1 5FU viab,ELG1 MMS viab,ELG1 unstim viab,others
Cc1nc2cc(OC(=O)N(C)Cc3cccc(-c4ccncc4)c3)ccc2s1,x,u,x,x,i,x,x,x,x,x,
Cc1cc(C)cc(N2C(=O)NC(=O)/C(=C\C=C\c3ccco3)C2=O)c1,13µM*,u,u,u,23µM*,x,x,x,x,x,
COc1cc([C@@H]2c3cc4c(cc3C[C@H]3COC(=O)[C@@H]32)OCO4)cc(OC)c1O,x,u,x,x,i,x,x,x,x,x,
CC1(C)Cc2c(sc3nc4n(-c5ccccc5)c(=O)c(CCC(=O)O)nn4c(=O)c23)CO1,11%,i,-3%,u,i,x,x,x,x,x,
COc1ccc(-c2ccc(OC)c(OC)c2OC)cc1,4.6µM*,u,3.7µM*,x,u,x,x,x,x,x,
COc1ccc(C2=CCC3CCCCN3C2)cc1OC (configuration not stated),-7%,i,-5%,u,i,x,x,x,x,x,
CSCCC(c1nnnn1C1CCCCC1)N1CCC(n2c(=O)[nH]c3ccccc32)CC1 (configuration not stated),x,i,x,x,i,x,x,x,x,x,
CCCCCCCCn1sccc1=O,21µM*,u,10µM*,u,i,x,x,x,x,x,
C[C@H]1CCC[C@@H](O)CCC/C=C/c2cc(O)cc(O)c2C(=O)O1,10µM*,i,u,2.8µM*,u,4µM*,4µM*,-7%,u,u,
CC1=CC2OC3CC4OC(=O)C=CC=CC(C(C)O)OCC(O)C5(C)OC5C(=O)OCC2(CC1O)C4(C)C31CO1 (configuration not stated),16%,0.015µM*,15%,x,u,x,x,x,x,x,
COCCCn1c(N)c(C(=O)OCCOC)c2nc3ccccc3nc21,-7%,i,u,u,i,x,x,x,x,x,
